Among the data in PubChem BioAssay are GFP response, % of DMSO values, retold here.

This experiment in a line: TOR pathway CIT2 reporter hit retest – S. cerevisiae, GFP fusion, cherry picks, mother/daughter gates, confirmation (AID 2274). The note with it: S. cerevisiae CIT2-GFP strain, flow cytometry, 3 h; measured here: mother cell gate; at 10 µM; stronger effect = higher value. (In general: Flow cytometry measures light scatter and fluorescence of single cells or particles in a stream.)
In turn, `O=S(=O)(c1cccc(C(F)(F)F)c1)c1ccc(O)cn1` gave a GFP response, % of DMSO of 103%.

Regarding `COc1cc(/C=N/Nc2nc(C)cc(=O)[nH]2)ccc1O`, the GFP response, % of DMSO was found to be 115%.

The molecule `O=C(N/N=C/c1ccccc1Cl)c1ccc(F)cc1` returned a GFP response, % of DMSO of 103%.

For the molecule `Cc1cccc(C(=O)Nc2ccc(O)cc2)c1`, the GFP response, % of DMSO was 104%.

Consider `COc1ccc(NC2=C(Cl)C(=O)N(CCc3ccccc3)C2=O)cc1`, for which the GFP response, % of DMSO stood at 103%.

Molecule `CN(C(=O)c1cccnc1)c1nc(-c2ccccc2)cs1` showed a GFP response, % of DMSO of 96%.

In turn, `Cc1ccc(NC(=O)c2nc(S(=O)(=O)Cc3ccccc3C)ncc2Cl)cc1C` showed a GFP response, % of DMSO of 94.9%.

As for `Cc1cccn2c(=O)c(/C=C(\C#N)C(=O)NCc3ccco3)c(N3CCC(C(N)=O)CC3)nc12`, the GFP response, % of DMSO was 92.8%.

`Cc1cc(C)c(C)c(S(=O)(=O)ON2C(=O)c3ccccc3C2=O)c1C`: the GFP response, % of DMSO turned out to be 91%.

As to `CS(=O)(=O)c1nc(-c2cccs2)cc(C(F)(F)F)n1`, the GFP response, % of DMSO came out at 89.5%.

Consider `COc1cc(NC(=O)c2cccs2)ccc1NC(=O)c1cc2ccccc2o1`, for which the GFP response, % of DMSO came to 101%.

On to `Cc1cc(NCCN2CCOCC2)n2ncc(-c3ccccc3)c2n1`, for which the GFP response, % of DMSO is 104%.
